Only some compounds are listed: those with a hit (about 2.6% of all), similar ones and a draw of the others.
A3G deaminase: APOBEC3G DNA deaminase inhibitors, primary screen, biochemical, fluorescence, single-stranded DNA substrate, uHTS; recombinant A3G, ssDNA deamination FAM/TAMRA fluorescence; DNA dC->dU-editing enzyme APOBEC-3G (Homo sapiens), Q9HC16; 0.28% of 330,000 active; inhibition, % at 20 µM; AID 493012, 2011;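 active means inhibition of at least 40% at 20 µM, with no more than 30% in the related APOBEC3A deaminase screen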
Target sequence (Q9HC16 whole entry, looked up): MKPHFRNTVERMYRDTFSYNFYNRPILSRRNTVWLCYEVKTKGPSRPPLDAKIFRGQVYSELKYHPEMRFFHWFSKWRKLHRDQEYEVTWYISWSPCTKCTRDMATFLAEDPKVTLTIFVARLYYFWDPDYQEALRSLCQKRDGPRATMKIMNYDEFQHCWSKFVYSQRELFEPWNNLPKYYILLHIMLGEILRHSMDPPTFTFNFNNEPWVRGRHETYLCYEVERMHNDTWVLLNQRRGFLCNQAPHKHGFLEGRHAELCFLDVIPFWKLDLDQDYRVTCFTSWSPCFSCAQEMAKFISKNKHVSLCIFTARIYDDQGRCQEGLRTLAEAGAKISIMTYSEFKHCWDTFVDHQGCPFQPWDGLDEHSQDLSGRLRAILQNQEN
eIF4H FP inh: human eIF4H binding inhibitors, primary screen, translation initiation inhibitor project, biochemical, uHTS, fluorescence polarization; 0.94% of 290,000 active; eIF4H fluorescence polarization binding assay; inhibition, % at 35 µM;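 further: calls also rest on retests at 20 µM and on dose response follow-up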
PHOSPHO1 block: PubChem AID 1565. Phosphoethanolamine/phosphocholine phosphatase (Homo sapiens), Q8TCT1. recombinant PHOSPHO1, absorbance phosphatase assay. inhibition, % at 13.3 µM. 1.1% of 290,000 active; in the data active means inhibition above about 60%
PABP1 MLLE inh: inhibitors of PABP1 MLLE–PAM2 peptide binding, primary screen, biochemical, fluorescence polarization, FITC-PAM2, GST-MLLE | Polyadenylate-binding protein 1 (Homo sapiens), P11940 | inhibition, % at 20 µM | 0.36% of 360,000 active | AID 588489, 2011; in the data active means inhibition above about 35%, passing the limit was not always enough
PABP FP inh: PABP poly(A) RNA binding inhibitors, primary screen, biochemical, fluorescence polarization, uHTS. calls only at 35 µM. AID 2014, 2009. 1% of 290,000 active;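 further: calls also rest on retests at 20 µM and on dose response follow-up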
A3A deaminase: APOBEC3A ssDNA deaminase inhibitors, primary screen, selectivity assay for APOBEC3G inhibitor project, biochemical, FAM/TAMRA oligo cleavage fluorescence | DNA dC->dU-editing enzyme APOBEC-3A (Homo sapiens), P31941 | recombinant A3A, FAM/TAMRA ssDNA deamination fluorescence | inhibition, % at 20 µM | 0.41% of 330,000 active | AID 493011, 2011;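 active means at least 40% inhibition at 20 µM here, with at most 30% in a related deaminase screen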
APOBEC3A confirm: APOBEC3A deaminase inhibitors, retest, confirmation, selectivity assay for APOBEC3G inhibitor project, biochemical, single concentration, fluorescence readout. shares compounds with A3A deaminase. recombinant A3A, ssDNA deaminase UDG fluorescence assay. inhibition, % at 20 µM. 63% of 1,400 active;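 active means inhibition reaching a set limit, 80% of the first screen's cutoff, at 20 µM in any replicate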
UDG A3A counter: E. coli UDG inhibitors, confirmation, counter-screen for APOBEC3A inhibitor project, biochemical, single concentration, fluorescence, FAM/TAMRA oligo; shares compounds with A3A deaminase; UDG counterscreen, FAM/TAMRA uracil oligo fluorescence; inhibition, % at 20 µM; 1,000 tested, under 10 active; AID 504714, 2011
Of the large screens only hits and unclear results are named; the others gave an inactive call (follow-up assays come after a bar, where shown). Unless noted, how the calls were made is not given here.

CN1CCCN(S(=O)(=O)c2ccccc2)CC1	A3A deaminase 67 | APOBEC3A confirm 61 | UDG A3A counter inactive
CCOc1c(Cl)cc(Cl)cc1CNCCNCCO	none
Cc1cccc(C)c1OCC(=O)NCc1nnc(SCC(=O)NC2CCCCC2C)n1C (centres undefined)	A3A deaminase 53 | APOBEC3A confirm 60 | UDG A3A counter inactive
CCCNC(=O)C1(C)CCN(C(=O)c2cc(C)nn2C(C)(C)C)C1 (centres undefined)	none (no result: A3G deaminase, eIF4H FP inh, PHOSPHO1 block, PABP FP inh, A3A deaminase)
COc1ccc(NC(=O)c2ccc(OCC3CCCO3)cc2)cc1OC (centres undefined)	A3A deaminase 50 (no result: eIF4H FP inh, PHOSPHO1 block, PABP FP inh) | APOBEC3A confirm 36 | UDG A3A counter inactive
COc1ccc2c(C)cc(N3CCN(Cc4ccccc4)CC3)nc2c1	A3A deaminase 41 | APOBEC3A confirm inactive
COC(=O)C1=C(C)N(Cc2ccccc2)C(=NCCc2cccnc2)N[C@H]1c1ccccc1	A3A deaminase 79.6 | APOBEC3A confirm 73.9 | UDG A3A counter inactive
CCCC(=O)Nc1cc(-c2nn(C)c(=O)c3ccccc23)ccc1N1CCOCC1	none
COC(=O)c1ccc(C2Nc3cccc4cccc(c34)N2)cc1	none
CC[N+](CC)(CC)CCOc1cccc(OCC[N+](CC)(CC)CC)c1OCC[N+](CC)(CC)CC	A3A deaminase 75 (no result: eIF4H FP inh, PHOSPHO1 block, PABP FP inh) | APOBEC3A confirm 92 | UDG A3A counter inactive
O=C(Nc1cccc2ncccc12)c1ccc(Cl)cc1	A3A deaminase 65 (no result: eIF4H FP inh, PABP FP inh) | APOBEC3A confirm 42
Cc1cccc(N2C(=O)CC(Sc3ncn[nH]3)C2=O)c1 (centres undefined)	none
CSc1ccc(CNc2ccccn2)cc1	PHOSPHO1 block 76, A3A deaminase 48 | APOBEC3A confirm inactive
CC(C)c1ccc(CNn2cnnc2)cc1	none
CNCc1ccccc1Sc1cccc(O)c1	none
O=C(CNC(=O)c1cccc(F)c1)OCC(=O)N1CCCCC1	A3A deaminase 41 | APOBEC3A confirm inactive
O=C(Nc1ccc(Cc2ccncc2)cc1)c1cccc([N+](=O)[O-])c1	none
Cc1cccc(NC(=O)CNC(=O)Cn2cc(C(F)(F)F)cc(Cl)c2=O)c1C	none (no result: eIF4H FP inh, PHOSPHO1 block, PABP FP inh)
CCOc1cc(/C=C/c2cccc[n+]2C)ccc1OCC(=O)Nc1ccc(C)cc1	A3A deaminase 87 | APOBEC3A confirm 74 | UDG A3A counter inactive
O=C(NCCC(=O)N(CCc1ccccc1)Cc1ccccc1)c1ccc(Br)cc1	none (no result: eIF4H FP inh, PHOSPHO1 block, PABP FP inh)
N#C/C(=C/c1cccn1-c1cccc(C(=O)O)c1)c1ccc(Cl)cc1	PABP FP inh active, A3A deaminase 70 | APOBEC3A confirm 65
O=C(Nc1ccc(Cl)cc1Cl)c1ccc(-c2ccccc2)cc1	none
O=S(=O)(NC1CCCCCCC1)c1ccccc1	none
COc1ccc(/C=C2\C(=O)NCC(=O)N2C)cc1	A3A deaminase 52 (no result: eIF4H FP inh, PABP FP inh) | APOBEC3A confirm 75 | UDG A3A counter inactive
COc1cc(/C=C/c2cccc[n+]2C)ccc1OCC(=O)Nc1ccccc1C	A3A deaminase 82 (no result: eIF4H FP inh, PABP FP inh) | APOBEC3A confirm 72 | UDG A3A counter inactive
